Reference: PubChem BioAssay (NCATS)
Unmarked numbers belong to inactive results. The rule behind the calls is not given here.

What follows are compounds tested on HIV-1 nucleocapsid protein NCp7 (binding to TG oligonucleotide) (assay: HIV Nucleocapsid (AID 346;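 note: potency is for inhibitors that block NC binding and lower polarization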)). Conditions: HIV-1 NC / fluorescein-TGTGTGTG probe, fluorescence polarization.
Procedure, shortened: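 Fluorescence polarization binding of 100 nM HIV-1 NC to 10 nM fluorescein-labelled TG4xF oligonucleotide. Buffer was Hepes pH 7.5 with 250mM NaCl, 1uM ZnCl2, TCEP and 2-mercaptoethanol. Compounds were incubated 1 hr at room temperature before the read.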
Potency is the fitted concentration of half-maximal effect.

SMILES | Potency
COCC(=O)N1CCC2(CCN(Cc3ccncc3)CC2)CC1 | > 20 µM
CN(C)c1ncc2nc(CCc3ccccc3)c(=O)n(C3CC3)c2n1 | > 20 µM
CN(Cc1ccco1)c1cc(-c2ccc3c(c2)OCO3)ncn1 | > 20 µM
c1ccc(CNc2cc(-c3ccoc3)ncn2)cc1 | > 20 µM
Cc1noc(C)c1C(=O)N1CCC[C@@]2(CCN(Cc3ccc(C#N)cc3)C2)C1 | > 20 µM
O=C(Oc1ccccc1)N1CCC2(CC1)CCN(c1cccc(-c3ccccc3)c1)CC2 | > 20 µM
COCCn1c(=O)c(-c2cn(C)c3ccccc23)nc2cnc(Oc3ccc(OC)cc3)nc21 | > 20 µM
CCNc1ncc2nc(CCc3ccccc3)c(=O)n(Cc3ccc(F)cc3)c2n1 | > 4 µM
CS(=O)(=O)N1CCC2(CC1)CN(C(c1ccccc1)c1ccccc1)C2 | > 20 µM
O=C(c1ccncc1)N1CCC2(CC1)CCN(c1ccccn1)CC2 | > 20 µM
O=C(c1csnn1)N1CCC2(CC1)CCN(c1ncccn1)CC2 | > 20 µM
O=c1c(-c2ccccc2)nc2cnc(Nc3ccccc3)nc2n1C[C@H]1CCCO1 | > 20 µM
COc1ccc(-n2c(=O)c(-c3cc(F)cc(F)c3)nc3cncnc32)cc1 | > 20 µM
COc1cccc(Nc2ncc3nc(C)c(=O)n(CCC#N)c3n2)c1 | > 20 µM
O=c1c(-c2cccs2)nc2cnc(N3CCOCC3)nc2n1-c1ccccc1 | > 20 µM
FC(F)(F)c1ccccc1-c1cncnc1NCCc1cnc[nH]1 | > 20 µM
c1nc(NC2CCNCC2)c2cc(-c3ccoc3)ccc2n1 | > 20 µM
CCNc1ncc2nc(-c3ccc(F)cc3)c(=O)n(-c3ccc(OC)cc3)c2n1 | > 4 µM
COc1ccc(NC(=O)N2CCCC3(CCN(C(=O)c4cnccn4)CC3)C2)cc1 | > 20 µM
O=c1c(-c2ccccc2)nc2cnc(N3CCOCC3)nc2n1C1CC1 | > 20 µM

SMILES | Potency
COc1ccc(C(=O)N2CCC[C@@]3(CCN(Cc4nccs4)C3)C2)cc1 | > 20 µM
COc1ccc(-n2c(=O)cnc3cnc(Oc4cccc(Cl)c4)nc32)cc1 | > 20 µM
FC(F)(F)c1ccccc1-c1cc(NCc2cccs2)ncn1 | > 20 µM
COc1ccc(C(=O)N2CCC[C@@]3(CCN(Cc4cc(C(F)(F)F)cc(C(F)(F)F)c4)C3)C2)cc1 | > 20 µM
O=c1c(-c2ccc(F)cc2)nc2cnc(N3CCOCC3)nc2n1C[C@H]1CCCO1 | > 20 µM
Cn1cccc1C(=O)N1CCC2(CC1)CCN(C(c1ccccc1)c1ccccc1)CC2 | > 20 µM
CC(C)CN1CCC2(CC1)CCN(C(=O)c1ccncc1)CC2 | > 20 µM
O=C(c1csnn1)N1CCC2(CCN(Cc3ccccc3)CC2)CC1 | > 20 µM
COC(=O)N1CCC2(CC1)CCN(c1ccccc1)CC2 | > 20 µM
FC(F)(F)c1ccccc1-c1cc(NCc2ccccc2)ncn1 | > 20 µM
COc1ccc2[nH]cc(CCNc3ncnc4ccc(-c5cccnc5)cc34)c2c1 | > 20 µM
COC(=O)N1CCC2(CCCN(C(=O)Nc3cccc(F)c3)C2)CC1 | > 20 µM
CN(C)c1ncc2nc(-c3ccccc3)c(=O)n(C[C@H]3CCCO3)c2n1 | > 20 µM
O=c1cnc2cncnc2n1Cc1ccc(F)cc1 | > 20 µM
COc1ccc(Oc2ncc3nc(-c4ccc(OC)cc4)c(=O)n(C)c3n2)cc1 | > 20 µM
Cc1cnc(CNc2ncncc2-c2ccoc2)cn1 | > 20 µM
COc1ccccc1CNc1ncncc1-c1ccc(N(C)C)cc1 | > 20 µM
O=c1c(-c2ccc(F)cc2)nc2cnc(Nc3ccccc3)nc2n1C[C@H]1CCCO1 | > 20 µM
N#Cc1ccc(CN2CCCC3(CCN(C(=O)c4cccc(F)c4)CC3)C2)cc1 | > 20 µM
c1cncc(-c2nccc(-n3ccnc3)n2)c1 | > 20 µM
